The values below come from PubChem BioAssay AID743280 (The Scripps Research Institute Molecular Screening Center, 2014).

As a reminder, the inhibition is the drop in the measured response relative to a control, in per cent.

Each structure is given as a SMILES string. Hit rate of the full screen: of about 2,000 compounds, about 680 (34%) were called active. Not all results are given here. Values without a mark were called inactive.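 The calls were made as follows: active = mean inhibition across triplicates above the hit cutoff set in the earlier primary screen (cut at about 19% in these data); inactive = the rest.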

In this assay the target is Group 3 secretory phospholipase A2 (Homo sapiens) (UniProt Q9NZ20). Put plainly: human group III sPLA2 inhibitors, confirmation, biochemical, QFRET, triplicate (AID 743280).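 Also: 0% = enzyme with DMSO and 100% = DMSO wells lacking enzyme.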 The following applies: recombinant hGIII-sPLA2, BODIPY PC-A2 QFRET fluorescence; at 12.2 µM; stronger effect = higher value.
Group 3 secretory phospholipase A2 (Homo sapiens), sequence (Q9NZ20 whole entry, looked up): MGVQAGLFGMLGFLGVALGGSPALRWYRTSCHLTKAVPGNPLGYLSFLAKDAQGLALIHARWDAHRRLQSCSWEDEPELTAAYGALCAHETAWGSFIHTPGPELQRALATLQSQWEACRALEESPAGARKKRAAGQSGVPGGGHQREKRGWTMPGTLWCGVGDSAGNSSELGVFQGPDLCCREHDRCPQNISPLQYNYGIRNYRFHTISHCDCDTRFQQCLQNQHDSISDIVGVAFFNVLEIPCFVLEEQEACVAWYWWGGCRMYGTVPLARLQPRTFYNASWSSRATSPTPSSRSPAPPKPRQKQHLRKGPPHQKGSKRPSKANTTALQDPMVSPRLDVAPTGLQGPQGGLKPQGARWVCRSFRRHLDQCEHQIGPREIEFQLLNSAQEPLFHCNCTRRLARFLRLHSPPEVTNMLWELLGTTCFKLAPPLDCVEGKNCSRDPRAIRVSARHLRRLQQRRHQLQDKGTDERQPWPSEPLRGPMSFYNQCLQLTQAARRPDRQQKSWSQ
`COc1ccc(C(=O)NC(=S)NNC(=O)c2c(-c3ccccc3)noc2C)cc1`: the inhibition is 35.4% (active). In the case of `Cc1ccc(C2Nc3ccccc3C(=O)N2CCN2CCNC2=O)cc1` (stereo not given), the inhibition is -3.41%. Next, `Cc1cccc(N2CCN(c3ccc(NC(=O)/C=C\C(=O)O)cc3)CC2)c1`: 7.11%; `COc1ccccc1OCC(=O)OCn1c(SC)nnc(C)c1=O`: -3.63%; `COc1ccc(Cl)cc1C(=O)NNC(=S)NC1CCCC1`: 38.5% (active). Regarding `Cc1ccc2sc(NNC(=O)c3ccc4c(c3)OCCO4)nc2c1C`, the inhibition is 38.7% (active).

For the compound `Nc1ccc(Nc2ccccc2)cc1`, the inhibition was 17.8%.

Regarding `Cc1cc(-n2nc(C)cc2C)n2ncc(-c3ccccc3)c2n1`, the inhibition is 14.7%. The value for `CCOC12CC(C)(C)CC(C)(CC3=C1C(=O)CC(C)(C)C3)C2` (stereo not given) was 0.63%; that for `O=C(NNc1ccccn1)c1ccc(Cl)nc1` was 25.9% (active); that for `O=C(N/N=C/c1cc(Cl)cc([N+](=O)[O-])c1O)C(O)(c1ccccc1)c1ccccc1` was 35.7% (active). Next, `COc1ccc(C(N)c2csc(NC(=O)Nc3cccc(C(F)(F)F)c3)n2)cc1` (stereo not given): 23% (active); `CCc1cccc(CC)c1NC(=S)NCc1ccc2[nH]c(C)cc2c1`: -6.2%. Next, `NS(=O)(=O)c1ccc(CCNC(=O)NC2CCCCC2)cc1`: -1.05%.

Take `NC[C@H](Cc1ccccc1)NCCc1cc(C(F)(F)F)cc(C(F)(F)F)c1`: the inhibition is 23.4% (active). For `Cc1ccccc1NC(=O)C1CCN(c2ncccn2)CC1`, the inhibition was -1.34%.

As for `CC(C)CC(=O)NC(=S)NNC(=O)c1cccc([N+](=O)[O-])c1`, the inhibition was 31.6% (active). The value for `CC(C)(C)c1cc2cccnc2n1Cc1cccc(F)c1` was 13.1%. The value for `N#CC1(Nc2ccc(-c3ccc(Cl)cc3)cc2)CCCC1` was 24.4% (active). Next, `CCOC(=O)C1(Cc2cccc(OC)c2)CCCN(C(=O)CCSC)C1` (stereo not given): 2.05%. For the compound `COc1cccc(NC(C)=[N+](C)CCNS(=O)(=O)c2ccc(Cl)cc2)c1`, the inhibition is -1.54%. On to `COc1cc(NS(=O)(=O)c2ccc3ccccc3c2)c2ncccc2c1`, for which the inhibition is 11%. Next, `S=c1[nH]nc(-c2ccco2)n1/N=C/c1ccccc1`: 13.8%.

In the case of `Cn1c2c(c(=O)n(C)c1=O)C1c3ccccc3OCC1C(C)(C)O2` (stereo not given), the inhibition was -1.2%. The value for `CCCCOc1ccc(CSC(=N)N)cc1[N+](=O)[O-]` was 25.2% (active); that for `CCCCCCCCCCOC(=O)C[N+](C)(C)CC1CCCCC1O` (stereo not given) was 4.96%; that for `CCCCn1c(N)c(N(CCOC)C(=O)COc2c(C)cccc2C)c(=O)[nH]c1=O` was 10.8%. Next, `COc1ccc(C(=O)Nc2sc(C)c(C)c2CN2CCOCC2)cc1`: 8%. Regarding `CN(C)S(=O)(=O)c1cccc(NC(=S)N/N=C/C(=O)c2ccccc2)c1`, the inhibition is 33.4% (active). The value for `O=C(NNC(=S)NC1CC2CCC1C2)c1ccc(Cl)cc1` (stereo not given) was 22.9% (active). On to `Cc1ccc(-c2csc(NNC(=O)c3ccccc3)n2)cc1`, for which the inhibition was 56.7% (active). Next, `COc1ccc2c(c1)c(=Cc1ccc(N(C)C)cc1)c1cc(-c3ccccc3)[n+](C)n12`: 45.1% (active); `CCOc1ccc(/C=N/NC(N)=S)cc1`: 12.7%. As to `CC(=O)NC(c1cccs1)c1cc(Br)c2cccnc2c1O` (stereo not given), the inhibition was 19.7% (active).

Regarding `Cc1cc(-c2n[nH]c(=S)n2-c2ccc(C)c(C)c2)no1`, the inhibition is 24.4% (active).

Regarding `COC(=O)C(C)n1cnc2c(nnn2-c2ccc(F)cc2)c1=O` (stereo not given), the inhibition was 1.8%. The value for `CC(=O)Oc1ccc2c(c1)C(=O)c1ccccc1C2=O` was 1.09%; that for `COc1ccc(C(=O)NNC(=S)NC(=O)c2ccccc2)cc1` was 22.1% (active); that for `O=C(CSc1nc2ccccc2n1Cc1ccccc1)NNC(=S)Nc1ccccc1` was 15.2%. The value for `CSc1ccc(NC(=O)/C=C/C(=O)O)cc1` was -0.31%; that for `Cc1nnc(Sc2nc3c(c(=O)[nH]c(=O)n3C)n2Cc2ccccc2)s1` was -3.34%. As for `O=C(NN1C(=O)C2C3C=CC(C3)C2C1=O)c1ccco1` (stereo not given), the inhibition is 1.65%. With `O=C(NC(=S)Nc1ncccn1)c1ccccc1Br`, the inhibition was 10.1%. The value for `C#CCCCc1nc2ccccc2c(=O)n1N` was 1.47%.

Regarding `COc1ccc(NC(=O)C2C3C=CC(C3)C2C(=O)NCc2ccccn2)c(OC)c1` (stereo not given), the inhibition was 1.31%.
